# Test results from ChEMBL document CHEMBL4513216, “Probing the Open Global Health Chemical Diversity Library for Multistage-Active Starting Points for Next-Generation Antimalarials” (ACS Infect Dis, 2020).
# Hit rate of the full screen: of about 69,000 compounds, about 8,600 (12%) showed an effect of 50% or more. This excerpt belongs to a sample that is enriched for strong results.
# System: Plasmodium berghei
# Experiment: Screen against P. berghei liver stage (PbLuc), transformed with Luciferase, at 10uM
# Format: functional, HepG2
# Conditions: tested at 10 uM
row,SMILES,INHIBITION
1,CCO[C@H]1CC[C@H]2[C@H]1OCCN2CCOCc1ccccc1,4.98%
2,O=C(CCN1CCCC1=O)Nc1cnn(-c2ccccc2Cl)c1,-46.4%
3,O[C@@H]1CN(c2nc3ccccc3o2)CC[C@H]1c1ccc2c(c1)OCO2,39.3%
4,CN1CCc2onc(Cn3cccc3)c2C1,-7.24%
5,c1cnnc(N2CCCC(NCc3nc(C4CC4)no3)C2)c1 (stereo unspecified),58.5%
6,COc1ccc(C(=O)C2CCCN(Cc3ccncc3)C2)c(OC)c1 (stereo unspecified),-3.1%
7,CN(Cc1nc(-c2ccccc2)no1)Cc1cnc(N2CCOCC2)s1,25.8%
8,CC(C)n1ccc2cc(C(=O)Nc3nc[nH]n3)ccc21,-22.4%
9,COCCCNc1cc(C)nn2cnnc12,3.35%
10,CCOCCNC(=O)Nc1cccc(-c2nccn2C)c1,-21.8%
11,CC(NC(=O)N(C)CCCOc1ccc(F)cc1)c1nncn1C (stereo unspecified),-20%
12,CCCn1cc(CNCC(c2ccc(C)s2)N2CCOCC2)cn1 (stereo unspecified),63.7%
13,CC(Oc1ccc2c(c1)OCO2)C(=O)N1CCC(N2CCOCC2)CC1 (stereo unspecified),63%
14,O=C(O)[C@]12CCCN(Cc3cccs3)C[C@H]1CN(c1ncccn1)C2,-7.24%
15,CCN(C)S(=O)(=O)NCC1(c2ccccc2Br)CC1,51%
16,Cc1cccc(C(C(=O)NCc2cc(C)[nH]n2)N(C)C)c1 (stereo unspecified),3.69%
17,COc1ccccc1C(=O)C1CCCN(c2cc(C#N)ccn2)C1 (stereo unspecified),18.5%
18,CCCN1CCCC1Cn1nc(C)cc1C (stereo unspecified),34.35%
19,c1ccc(OCc2noc(CN3CCN(C4CCCC4)CC3)n2)cc1,40.9%
20,CCc1cc(CNC(=O)Nc2cc(F)cc(N3CCCC3)c2)on1,38.3%
21,Cc1cnn(C2CN(CCOc3cccc(C#N)c3)C2)c1,69.9%
22,O=C(NCc1ccco1)N1CCC(n2ccc(C(F)(F)F)n2)CC1,57.7%
23,CCN1CCN(S(=O)(=O)c2cc(C)c(C)cc2Br)CC1,66.5%

row,SMILES,INHIBITION
1,Cc1cc(C)cc(OCCNC(=O)C(C)Sc2nncn2C)c1 (stereo unspecified),53.6%
2,CCc1cc(CNC(=O)NCc2ccc(N3CCCCC3)cc2)on1,51.1%
3,Cc1cccnc1CC(C)Nc1nc(N)nc2c1CCNC2 (stereo unspecified),65.7%
4,CC(=O)N1CCOC(c2cncc(CCC(=O)N(C)C)n2)C1 (stereo unspecified),-6.73%
5,CC(NC(N)=O)C(=O)N(C)CCCc1cc(-c2ccccc2)no1 (stereo unspecified),0.375%
6,CC(C)N1CC[C@H]2[C@H](C[C@@H](Cn3cncn3)N2c2nccs2)C1,0.71%
7,NC(CC1CCCCC1)c1ccccc1 (stereo unspecified),5.15%
8,CC(C)CN1CCC2(CCN(CC3CC3)CC2)C1=O,-7.24%
9,NC(=O)NC(CC(=O)NCCc1cccc(F)c1)c1ccccc1 (stereo unspecified),20.5%
10,CN(C)c1nc(N)nc(CN2CCCC2c2cccs2)n1 (stereo unspecified),70%
11,CC1CN(CC(=O)NCCc2ccccc2)CCN1c1nccs1 (stereo unspecified),33.7%
12,O=C(NCc1ccc(-n2cncn2)nc1)c1cc[nH]n1,17.9%
13,CCN(C)c1ncnc2c1CCN(Cc1ccncc1)CC2,38.3%
14,O=C(NCc1cncc2c1CCN(C1CCOCC1)C2)c1ccco1,61.3%
15,CN(C)C(=O)C1CCN(Cc2csc(C(C)(C)C)n2)CC1,56.4%
16,CSc1ccccc1C(=O)N1C[C@@H]2CC[C@H]1CN(C(=O)C1CCC1)C2,9.41%
17,O=C(NCCN1CCOCC1)C1=NOC2(CCN(Cc3nccs3)C2)C1 (stereo unspecified),41.6%
18,CCNc1cc2c(nn1)CCN(C(=O)Cc1ccc(C)s1)C2,37.4%
19,Cc1nc(CN2CCN(c3ccc(Cl)cn3)CC2)no1,-52.4%
20,CCOCC1CN(S(=O)(=O)N(C)C)Cc2cnn(CC)c21 (stereo unspecified),29%
21,CC(C)N(C)CC(=O)Nc1ccc(-n2ccc(C(N)=O)n2)cc1,49.3%
22,c1cnnc(N2CCCC2CNCc2nc(-c3cccs3)no2)c1 (stereo unspecified),31.9%
23,CC(NC(=O)NCc1ccoc1)c1ccc2c(c1)CC(=O)N2 (stereo unspecified),-55.4%

row,SMILES,INHIBITION
1,COCCn1cc(CC(=O)Nc2nc3c(s2)CCC3)c2ccccc21,-51.3%
2,CC(C)(C)CC(=O)NCCCn1cncn1,40.6%
3,Fc1ccc([C@@H]2COC[C@H]2NCc2cccc(F)c2)cc1,20.2%
4,O=C(C1CCOCC1)N(CCc1ccccc1)C1CCOC1 (stereo unspecified),-5.33%
5,COc1c(C2CCCN2C(=O)c2cccnc2N(C)C)c(C)nn1C (stereo unspecified),23.4%
6,O=C1NCCO[C@H]2CN(C(=O)Cc3ccco3)CC[C@@H]12,-2.26%
7,Cc1nc(O)cc(C2(C)CCCNC2)n1 (stereo unspecified),1.4%
8,NC(=O)c1nnn(-c2ccc(Cl)cc2)n1,-27.1%
9,CC(NCCCC#N)c1ccc(S(C)(=O)=O)c(F)c1 (stereo unspecified),19.1%
10,c1ccc(OCc2nc(CNCCn3cccn3)cs2)cc1,1.95%
11,CN(C)C(=O)N1CCC2(CC1)CN(CC1CC1)CC21CCNC1=O (stereo unspecified),-63.9%
12,O=C(NCc1ccco1)N1CCC(n2cc(-c3ccccn3)nn2)CC1,65.6%
13,N#CC1(c2ccccc2)CCN(C(=O)C2CCCN(C(N)=O)C2)CC1 (stereo unspecified),30.5%
14,COCCn1cc(C(=O)Nc2nc3c(s2)CCC3)c2ccccc21,45.5%
15,CCCN1C(=O)CC(N2CCN(c3ccc(F)cc3)CC2)C1=O (stereo unspecified),-34.7%
16,CCN(CC)C(=O)CNC(=O)N1CCC(c2ccccc2)C1 (stereo unspecified),43.7%
17,Cc1ccc(C(CNCc2ccncc2)N2CCOCC2)s1 (stereo unspecified),-33.2%
18,CCOC(=O)[C@]12CCCN(Cc3cccs3)C[C@H]1CN(CC(C)C)C2,60.3%
19,COc1cc(CNCc2ccc(C(C)O)cc2)cc2c1OCO2 (stereo unspecified),49.3%
20,COc1ccc(CNCc2cc(Br)c3c(c2)OCO3)cc1,74.7%
21,CC(C)c1nc(C2CCCN(C(=O)CCCn3ccnc3)C2)no1 (stereo unspecified),-19.4%
22,Cc1ncc(CNC2CC(=O)N(CCc3cccc(Cl)c3)C2)n1C (stereo unspecified),60.5%
23,Cc1noc(C)c1CCC(=O)N1CCCN(C)CC1,1.7%

row,SMILES,INHIBITION
1,CC(=O)N1CCC(Cc2nccnc2-c2ccnn2C)CC1,4.41%
2,COc1cc(-c2nc3c([nH]2)CCCNC3=O)cc(OC)c1OC,-34.8%
3,CCN1CCC(NC(=O)CN2CC(n3nc(C)cc3C)C2)CC1,23.5%
4,CS(=O)(=O)NCC1(c2ccccc2Br)CC1,46.6%
5,O=C(O)C1(Cc2ccccc2F)CCCN(c2ncnc3[nH]ccc23)C1 (stereo unspecified),23.5%
6,COCCc1noc(CNC2CCCN(c3cccnn3)C2)n1 (stereo unspecified),21.8%
7,COc1ccc(CN(C)c2nccc(-c3cn(C)nc3C)n2)cc1,-7.76%
8,CC(C)N1C(=O)CC(N2CCN(c3ccc(F)cc3)CC2)C1=O (stereo unspecified),14.3%
9,COCCn1ccc2c(C(=O)O)cccc21,17.7%
10,CC1CCCCN1C(=O)CCn1cnc2sccc2c1=O (stereo unspecified),42.7%
11,COCCN1CCCC12CCN(Cc1cncn1C)CC2,49.1%
12,CN1C(=O)c2ccc(C(=O)N(Cc3cnn(C)c3)C3CC3)cc2C1=O,23.8%
13,Cc1ncsc1CCN(C)Cc1ccc(Br)o1,47.1%
14,Cc1ccsc1CN(C)CCc1scnc1C,46.9%
15,Cc1cnn(CCNCc2ccc(OCc3noc(C)n3)cc2)c1,66.3%
16,Cc1cnn(C2CN(CCCOc3ccc(C#N)cc3)C2)c1,49%
17,CN(C)C(=O)CN1CCC(c2nnc(Cn3cccn3)n2C2CC2)CC1,16.3%
18,CC(C)n1c(C(=O)N2CCCC2)nc2c1CCN(C)C2,9.79%
19,COC(=O)c1sccc1S(=O)(=O)N1CCC(Oc2cccc(C)n2)CC1,21.8%
20,Cc1ccc(OCc2nc(CNCCn3cccn3)cs2)cc1,-24.1%
21,COCC(=O)Nc1ccc(Oc2ccsc2C(=O)O)cc1,49.1%
22,CC(NC(=O)C1=NN(C)C(=O)CC1)c1ccc(Cl)cc1 (stereo unspecified),20.9%
23,CC(=O)N[C@@H]1CN(Cc2nc3ccccc3[nH]2)C[C@H]1c1ccc(C)o1,39%

row,SMILES,INHIBITION
1,CCCc1nc(NCC(=O)N2CCOCC2)c2c(n1)c(C)nn2CC,45.8%
2,O=S(=O)(NCc1ccccc1Cn1cncn1)N1CCCCC1,25.1%
3,CC(c1ccccc1Cl)N(C(=O)CSCC(N)=O)C1CC1 (stereo unspecified),30.4%
4,CCOC(=O)C1CCN(Cc2csc(C(C)(C)C)n2)CC1,-13.3%
5,O=C(Nc1ccccc1)N1C[C@@H]2CC[C@H]1CN(Cc1ccccc1)C2,32.5%
6,N#CC1(c2ccccc2)CCN(C(=O)CN2C(=O)CCNC2=O)CC1,30.1%
7,Cc1cnn(CCNCc2ccc(OCc3csc(C)n3)cc2)c1,-37.9%
8,Cn1[nH]c(C2CCCN(C(=O)CO)C2)cc1=O (stereo unspecified),29%
9,CC(C)NC(=O)C1CN(Cc2ccc(F)cc2)CC12CCOCC2 (stereo unspecified),-15.7%
10,CC(=O)N1CC[C@H]2OCC[C@@]2(C(=O)NCc2cnc(C)cn2)C1,42.1%
11,CN1CC[C@H]2CN(C(=O)c3csc(Cc4ccccc4)n3)C[C@H]21,22.9%
12,NC(=O)C(NC(=O)c1cc(Cl)c[nH]1)c1ccccc1 (stereo unspecified),52.8%
13,Cc1cc(O)nc(C2CCN(C(=O)CO)CC2)n1,30.55%
14,COCc1cc(NCc2ccccc2-n2cncn2)ncn1,15.7%
15,O=C(CCCc1nc(C2CC2)no1)N1CCCC(c2ccn[nH]2)C1 (stereo unspecified),52.6%
16,O=C(C1CCN(c2nc3nc[nH]c(=O)c3s2)CC1)N1CCCCC1,37.4%
17,C=C/C=c1\c(=C/C)oc2c(NCc3ccccc3)nc(C)nc12,68%
18,CN(C)S(=O)(=O)N1C[C@@H](OCc2cccnc2)[C@H]2OCCC[C@H]21,11.6%
19,CC(C)Oc1ncccc1CNC(=O)c1ccccn1,-48.4%
